SRC1 TRFRET art – TR-FRET detection interference compounds, primary screen, artefact control for PPARgamma SRC-1 recruitment agonists, biochemical, TR-FRET emission ratio; TR-FRET detection artefact counter-screen; hits give high values; TR-FRET ratio at 8 µM; 0.34% of 99,000 active; AID 1051, 2008; in the data active means TR-FRET ratio above about 2300
SRC3 TRFRET art – TR-FRET detection interference compounds, artefact control for PPARgamma SRC-3 recruitment agonists, biochemical, TR-FRET ratio | TR-FRET artefact counter-screen, PPARgamma/SRC-3 format; hits give high values | TR-FRET ratio at 8 µM | 0.39% of 99,000 active | AID 1048, 2008
TR-FRET SRC-2 ct – TR-FRET signal artefacts, primary screen, artefact control for PPARgamma SRC-2 agonist project, biochemical. TR-FRET artefact counter-screen; hits give high values. TR-FRET ratio at 8 µM. 0.4% of 200,000 active. AID 1049, 2008
PPARg SRC-2 ag – agonists of PPARg-SRC-2 recruitment, primary screen, biochemical, HTS. PPARgamma LBD-SRC-2 recruitment. activation, % at 8 µM. AID 1032, 2008. 0.34% of 200,000 active; in the data active means activation above about 22%;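 further: 0% = vehicle and 100% = reference agonist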
Target sequence (P37231 whole entry, looked up, the tested form may be a part): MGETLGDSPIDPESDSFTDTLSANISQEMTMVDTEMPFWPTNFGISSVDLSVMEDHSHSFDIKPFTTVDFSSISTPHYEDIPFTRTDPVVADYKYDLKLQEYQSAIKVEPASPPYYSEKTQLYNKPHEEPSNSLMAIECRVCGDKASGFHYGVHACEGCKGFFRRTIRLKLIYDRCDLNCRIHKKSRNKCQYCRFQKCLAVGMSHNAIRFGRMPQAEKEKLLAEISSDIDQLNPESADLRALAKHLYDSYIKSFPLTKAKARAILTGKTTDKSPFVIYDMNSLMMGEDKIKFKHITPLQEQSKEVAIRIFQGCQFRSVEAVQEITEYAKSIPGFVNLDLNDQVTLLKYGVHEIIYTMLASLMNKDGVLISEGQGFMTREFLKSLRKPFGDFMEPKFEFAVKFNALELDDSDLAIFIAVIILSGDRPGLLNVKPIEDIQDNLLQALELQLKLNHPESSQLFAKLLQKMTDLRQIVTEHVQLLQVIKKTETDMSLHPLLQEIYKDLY
PPARg SRC1 recr – PPARgamma agonists recruiting SRC-1 coactivator, primary screen, biochemical. Peroxisome proliferator-activated receptor gamma (Homo sapiens), P37231. PPARgamma-SRC-1 coactivator recruitment biochemical assay. activation, % at 8 µM. 0.41% of 200,000 active. AID 631, 2007; in the data active means activation above about 19%;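 further: 0% = DMSO and 100% = reference agonist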
PPARg SRC3 recr – PPARgamma agonists recruiting SRC-3 coactivator, primary screen, biochemical | biochemical PPARgamma/SRC-3 coactivator recruitment assay | activation, % at 8 µM | 0.26% of 200,000 active | Peroxisome proliferator-activated receptor gamma (Homo sapiens), P37231; in the data active means activation above about 23%;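 further: 0% = DMSO and 100% = reference agonist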
PPARg SRC2 ag – agonists of PPARgamma SRC-2 coactivator recruitment, confirmation, biochemical, HTS; shares compounds with PPARg SRC3 recr; biochemical SRC-2 recruitment by PPARgamma; activation, % at 8 µM; 52% of 790 active; AID 1297, 2008; in the data active means activation above about 22%;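 further: 0% = vehicle alone and 100% = reference agonist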
PPARg SRC1 conf – PPARgamma agonists recruiting SRC-1 coactivator, confirmation, biochemical | shares compounds with PPARg SRC3 recr | PPARgamma–SRC-1 coactivator recruitment biochemical assay | activation, % at 8 µM | 43% of 790 active; in the data active means activation above about 20%;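 further: 0% = vehicle wells and 100% = reference agonist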
PPARg SRC3 ag – PPARgamma-driven SRC-3 coactivator recruitment agonists, confirmation, biochemical; activation, % at 8 µM; 29% of 790 active; AID 1301, 2008; biochemical PPARgamma-SRC-3 coactivator recruitment, agonist mode; shares compounds with PPARg SRC3 recr; in the data active means activation above about 24%;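 further: 0% = vehicle wells and 100% = reference agonist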
Numbers without * were called inactive; . = not tested or not shown. Most compounds without a hit are left out; they make up all but 0.9% or so of the library. Unless noted, no stated cut-off is given here; in the data, active means TR-FRET ratio above about 2000; inactive means the rest.

SMILES | SRC1 TRFRET art | SRC3 TRFRET art | TR-FRET SRC-2 ct | PPARg SRC-2 ag | PPARg SRC1 recr | PPARg SRC3 recr | others
CC/C(=C\C=C\[C@@H]1C=C[C@@H]2CCC[C@H]2[C@@H]1C(=O)c1ccc[nH]1)[C@@H]1O[C@@H]([C@@H](C)C(=O)O)CC[C@@H]1C | . | . | 1533 | 6 | -2 | 0
Cc1ccccc1-n1c(O)c(C=Nc2ccc(N(C)C)cc2)c(=O)[nH]c1=O | . | . | 2050* | 23* | 15 | 26* | PPARg SRC2 ag=7;PPARg SRC1 conf=10;PPARg SRC3 ag=5
Cc1ccc(N(C)C(=O)Oc2ccc(C(=O)c3ccc(Cl)cc3)cc2)cc1 | . | . | 1594 | 0 | 0 | 2
Cn1c(=O)cc(SCC(=O)N2CCC3(CC2)OCCO3)c2ccc(Cl)cc21 | . | . | 2539* | 73* | 50* | 79* | PPARg SRC2 ag=28*;PPARg SRC1 conf=19;PPARg SRC3 ag=20
COc1ccc(NP(=O)(Oc2ccccc2OC)Oc2ccccc2OC)cc1 | 1612 | 1523 | 1429 | 5 | 16 | 27* | PPARg SRC2 ag=11;PPARg SRC1 conf=25*;PPARg SRC3 ag=20
O=C(O)c1cccc2nc3ccccc3nc12 | 1925 | 1766 | 1525 | 19 | 9 | 1 | PPARg SRC2 ag=10;PPARg SRC1 conf=2;PPARg SRC3 ag=5
CC(=O)N1CCC(N2CCCC(C(=O)c3cccc(Cl)c3)C2)CC1 (stereo unspecified) | 1508 | 1429 | 1397 | -13 | -6 | -3
O=C(N/N=C/c1c(O)n(CCc2ccccc2)c(=O)[nH]c1=O)c1ccncc1 | 1769 | 1522 | 2004* | 8 | -1 | 10
CCCCCCn1c(O)c(C=Nc2c(C)n(C)n(-c3ccccc3)c2=O)c(=O)[nH]c1=O | . | . | 1830 | 25* | 5 | -6
CCOC(=O)C1=C(NC(=S)NC(=O)c2ccccc2)c2ccccc2CC12CCCC2 | 1692 | 1537 | 1619 | -3 | -7 | -2
